Source: PubChem
D1 agonist: human D1 receptor agonism; 360,000 tested, 1% active; HEK293 T-REx D1 cells, calcium flux, agonist mode; activation, % at 2 µM; P21728; in the data active = activation above about 30%
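Agonism was scored from calcium flux recorded over 180 s (1 read/s) after pintool compound addition, following a 10-cycle baseline. Cells were inducible force-coupled HEK293 TREx D1, plated overnight at 30 C and loaded with no-wash calcium dye.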
DRD3 agonist: agonists of human D3 dopamine receptor | P35462 | D3R DiscoveRx beta-arrestin cells, luminescence, 90 min | max activation, % | 410,000 tested, 0.58% active; in the data active = max activation above about 30%
Target sequence (P35462 whole entry, looked up): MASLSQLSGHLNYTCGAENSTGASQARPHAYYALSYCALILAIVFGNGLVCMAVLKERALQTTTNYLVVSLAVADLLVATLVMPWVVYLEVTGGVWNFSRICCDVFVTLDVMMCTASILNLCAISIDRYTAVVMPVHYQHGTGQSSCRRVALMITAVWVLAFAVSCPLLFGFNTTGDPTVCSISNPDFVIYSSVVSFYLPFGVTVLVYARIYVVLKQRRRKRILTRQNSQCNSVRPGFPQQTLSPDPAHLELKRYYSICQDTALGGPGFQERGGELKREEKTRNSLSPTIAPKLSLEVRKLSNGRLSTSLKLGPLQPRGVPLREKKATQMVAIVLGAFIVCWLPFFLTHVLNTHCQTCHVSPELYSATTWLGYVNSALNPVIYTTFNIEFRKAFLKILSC
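Agonist-mode cell screen: cells plated at 1500/well and incubated overnight at 37 °C, then exposed to library compounds for 90 min at 37 °C. Detection reagent was added for 30–60 min at room temperature, and luminescence was read.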
D1 antag: blocks dopamine activation of the human D1 receptor. P21728. HEK293 TREx D1 cells, calcium flux, dopamine EC80; hits give low values. activity change, negative = inhibition, % at 10 µM. 360,000 tested, 3.2% active. AID 504652; in the data active = activity change below about -30%
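Cells carrying a force-coupled, tetracycline-inducible human D1 receptor report calcium flux. Each well gets a 10 s baseline, compound with 180 s monitoring, then an EC80 dopamine stimulus with a second 180 s kinetic read.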
D1 PAM: human D1 dopamine receptor positive modulation | HEK293 TREx D1 cells, calcium flux, dopamine EC20 potentiation | potentiation, % at 10 µM | 360,000 tested, 0.036% active | AID 504651; in the data active = potentiation above about 30%
DRD3 antagonist: blocks the human D3 dopamine receptor | P35462 | D3R cells, DiscoveRx beta-arrestin luminescence, antagonist mode; hits give low values | max response, negative = inhibition, % | 360,000 tested, 2.5% active; in the data active = max response below about -50%; inconclusive = no clear call, values can overlap the other calls
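Cells plated overnight at 1500 cells/well, then exposed to library compounds with dopamine controls for 90 minutes at 37 degrees C. DiscoveRx reagent added for 30–60 minutes at room temperature; luminescence read, quantitative HTS format.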
Each line names hits and unclear results; the compound was inactive in the other large screens; ! = not confirmed by another sample. This is a sample that favours compounds with a hit; in the whole collection about 6.1% have one here.

O=C1CSC(=S)N1c1cccc(Br)c1	D1 antag -82.5
Cc1ccc(OCC(O)CN2CCN(c3ccccn3)CC2)c(C)c1 (stereo unspecified)	DRD3 agonist 45
CSc1ccc(S(=O)(=O)Nc2ccc3c(c2)OCCO3)cc1	D1 antag -30.1
O=c1[nH]nc(Cc2ccc(-c3cccc(Cl)c3)o2)c2ccccc12	DRD3 antagonist -61
CCc1nc(SCC(=O)c2c[nH]c3ccccc23)n[nH]1	none
CCCCN1C(=O)C2(NNc3ccccc3O2)c2ccccc21 (stereo unspecified)	D1 agonist 74.2 (no result: D1 antag)
COc1ccc(-c2cc(C(=O)NCc3ccccc3)no2)cc1OC	D1 agonist 37
COc1ccc(NC(=O)N(C2CCCCC2)C(C)c2cccnc2)c(OC)c1 (stereo unspecified)	none
CC(C)(CC(=O)NCc1ccc(Cl)cc1Cl)CC1=NS(=O)(=O)c2ccccc2N1	D1 antag -51.2 (no result: DRD3 antagonist)
CCOc1cc(C(=O)NCc2ccc3c(c2)CCN3C(=O)c2ccc(F)cc2)cc(OCC)c1OCC	none (no result: DRD3 antagonist)
O=C(CSc1nnc(COc2ccc(Cl)cc2)o1)N1CCCC1	none
O=C(Nc1c(Cl)cccc1Cl)Oc1cccc2cccnc12	DRD3 antagonist -52 (no result: D1 agonist, D1 antag, D1 PAM)
CCCOc1ccccc1C1C(C(=O)Nc2ccccc2)=C(C)Nc2nnnn21 (stereo unspecified)	D1 agonist 39.0 (no result: DRD3 antagonist)
Cc1ccc(-n2ncc(C(=O)NCc3ccc4c(c3)OCO4)c2C2CCN(C(=O)OC(C)(C)C)CC2)c(C)c1	none (no result: DRD3 antagonist)
COc1ccc(C(=O)Nc2ccc(C(=O)Nc3cccc(C)c3)cc2)cc1	D1 antag -31
CCn1c(C(Cc2ccccc2)NC(=O)COC)nc2ccccc21 (stereo unspecified)	D1 antag -30
COc1ccc(OCC(O)CN2CCN(Cc3ccc4c(c3)OCO4)CC2)cc1 (stereo unspecified)	none
CCc1oc(C(=O)O)cc1CN(CC)CC	DRD3 antagonist -66
Cc1ccc(N2CC(C(=O)OCC(=O)c3c(N)n(CC(C)C)c(=O)n(C)c3=O)CC2=O)cc1 (stereo unspecified)	none
COc1ccc(NC(=O)c2cc(S(=O)(=O)N3CCOCC3)ccc2C)cc1S(=O)(=O)N1CCOCC1	none (no result: D1 agonist, D1 antag, D1 PAM)
O=C(NCCCN1CCN(c2ccccc2F)CC1)c1sc2ncccc2c1-n1cccc1	D1 antag -38 (no result: DRD3 antagonist)
Cc1ccc(CNC(=O)Cn2c3ncccc3c(=O)n2-c2ccc(C)cc2)cc1	D1 antag -57 (no result: DRD3 antagonist)
Cc1cc(C)nc(CCNC(=O)c2cc(COc3ccc(F)cc3Cl)on2)n1	none
Cc1cccc(C)c1OCc1cc(C(=O)N2CCC(c3ccncc3)CC2)no1	D1 antag -42
Cc1ccc2c(c1)C(C)CC(C)(C)N2C(=O)NC1CCCCC1 (stereo unspecified)	DRD3 antagonist -54.3
CCOC(=O)COc1c(OC)cc(Cl)cc1C1Nc2ccccc2C(=O)N1c1ccc(F)cc1 (stereo unspecified)	none
CCOc1ccccc1CNC(=O)Cn1nc(N2CCN(c3ccccc3)CC2)ccc1=O	none (no result: DRD3 antagonist)
CC(C)NC(=O)N1CCN(S(=O)(=O)c2ccc3c(ccn3C)c2)CC1	none (no result: DRD3 antagonist)
CCCCn1nnnc1C(c1ccccc1OC(F)(F)F)N1CCN(C/C=C/c2ccccc2)CC1 (stereo unspecified)	DRD3 antagonist -59.0 (no result: D1 agonist, D1 antag, D1 PAM)
O=C(NCCCN1CCOCC1)C(c1ccccc1)c1ccccc1	none
Cc1ccc(NC(=O)Nc2ncccc2C)cc1	none
COc1ccc(CC(=O)Nc2cccc(-c3csc(C)n3)c2)cc1	none
O=C(CCc1ccccc1)Nc1cccc([N+](=O)[O-])c1	DRD3 antagonist inconclusive
CCOC(=O)C1CCCN(S(=O)(=O)c2ccc3c(c2)CCCN3C(C)=O)C1 (stereo unspecified)	none (no result: DRD3 antagonist)
COc1ccc(-c2nc(-c3ccc(NC(=O)c4ccncc4)cc3)no2)cc1OC	DRD3 agonist 50
COc1ccc(C2CC(=O)Nc3c2c(C)nn3-c2nncc(-c3ccc(C)cc3)n2)c(OC)c1OC (stereo unspecified)	none (no result: DRD3 antagonist)
CCc1c(C)nc(N2CCN(c3ccc(F)cc3)CC2)[nH]c1=O	none
CSc1nc(N2CCOCC2)c2c3c(sc2n1)CCC3	DRD3 antagonist -65.1
OCCN1CCN(c2ncnc3c2c(-c2ccccc2)cn3-c2ccc(F)cc2)CC1	DRD3 antagonist -74.7
Cc1cc(OCCN2CC(C)OC(C)C2)ccc1[N+](=O)[O-] (stereo unspecified)	none
Cc1ccc2nc(NS(=O)(=O)c3ccc(Cl)cc3)c(Nc3ccc(C(=O)O)cc3)nc2c1	none (no result: DRD3 antagonist)
O=C1c2ccccc2C(=O)N1CC(O)COc1ccc(Cl)cc1 (stereo unspecified)	D1 antag -30.5
Cc1ccc(CNC(=O)CN(C)S(=O)(=O)c2ccc3c(c2)c(=O)n(C)c(=O)n3C)cc1	none (no result: DRD3 antagonist)
CCOC(=O)C1CCN(CCC(=O)Nc2ccc(C)cc2)CC1	none
COc1ccc(OC)c(CNC(=O)c2ccc(N3Cc4ccccc4Oc4ncccc43)s2)c1	none (no result: DRD3 antagonist)
CCOc1ccc(S(=O)(=O)Nc2cccc(C(=O)NCC(c3ccc(OC)cc3)N3CCOCC3)c2)cc1 (stereo unspecified)	none
COc1cccc(NC(=O)N2CCN(c3cccc(C)c3)C(C)C2)c1 (stereo unspecified)	D1 antag -82.6
Cc1cc(C(=O)NCc2cccc(Br)c2)c2c(C)nn(-c3ccccc3)c2n1	none (no result: DRD3 antagonist)
COC(=O)c1cccc(OCCCN2CCC(C(O)(c3ccccc3)c3ccccc3)CC2)c1	DRD3 antagonist -93 (no result: D1 agonist, D1 antag, D1 PAM)
COc1ccc(NC(=O)/C(C#N)=C/c2ccc(OCc3cc(=O)n4nc(C)sc4n3)cc2)cc1	none (no result: DRD3 antagonist)
CCCn1ncc(CN2CCN(Cc3ccc(C)o3)C(CCO)C2)c1C (stereo unspecified)	none
O=C(CCC(=O)N1CCN(c2ccccc2F)CC1)N1CCN(c2ccc(F)cc2)CC1	none
O=C(CCOc1ccccc1)N(Cc1cccnc1)c1nc2c(F)cc(F)cc2s1	none (no result: D1 antag, DRD3 antagonist)
COc1ccc(-c2ccc3c(c2)c(-c2cccs2)c(-c2cc(OC)cc(OC)c2)n3C)cc1	none (no result: D1 antag)
Cc1ccccc1Cn1cc(S(=O)(=O)c2ccc(F)cc2)c(=O)c2cc3c(cc21)OCO3	none (no result: DRD3 antagonist)
c1ccc(OCCOCCN2CCN(C(c3ccccc3)c3ccccc3)CC2)cc1	DRD3 antagonist -78
CCOC(=O)/C(C)=N/NC(=O)c1ccc([N+](=O)[O-])cc1	none
Cc1[nH]nc(Nc2ccccc2)c1[N+](=O)[O-]	none
O=C(c1cnc(N2CCOCC2)c2ccccc12)N1CCN(c2ccccc2)CC1	none (no result: DRD3 antagonist)
COc1nccnc1NS(=O)(=O)c1ccc(NC(=S)NC(=O)c2cccc(F)c2)cc1	DRD3 antagonist -62
COc1ccccc1NC(=O)CC1C(=O)NCCN1C(=O)Nc1ccc(Cl)c(Cl)c1 (stereo unspecified)	D1 antag -30
COc1ccc(NS(=O)(=O)c2ccc(NC(=O)c3ccccn3)cc2)cc1	D1 antag -39
CCCCCSc1nnc2c(n1)OC(c1ccc(C)s1)N(C(C)=O)c1ccccc1-2 (stereo unspecified)	none (no result: DRD3 antagonist)
CC1CC(C)CN(C(=O)Cn2c(SCC(=O)N3CCc4ccccc4C3)nc3ccccc32)C1 (stereo unspecified)	D1 antag -65
CC(C)c1ccc(CNc2nc(-c3ccco3)nn2S(=O)(=O)c2ccc(F)cc2)cc1	none (no result: DRD3 antagonist)
O=c1oc2cc(Oc3c([N+](=O)[O-])cc(C(F)(F)F)cc3[N+](=O)[O-])ccc2c2c1CCCC2	DRD3 antagonist -90
